How the values were obtained:
Assay in all cases: DAPPL (digital affinity profiling via proximity ligation, sequencing); 10 mM Tris-HCl pH 7.5, 50 mM NaCl, 1 mM DTT, 4% glycerol, room temperature, 30 min; GST-TFs on glutathione beads, 16-mer random dsDNA library, 0.1% formaldehyde crosslink after washing; high values mean tight binding
FEV = target: T1, FEV (Homo sapiens, UniProt Q99581 1-238); conditions: protein: recombinant; tags: N-terminal GST; dsDNA, one strand shown
T1 sequence: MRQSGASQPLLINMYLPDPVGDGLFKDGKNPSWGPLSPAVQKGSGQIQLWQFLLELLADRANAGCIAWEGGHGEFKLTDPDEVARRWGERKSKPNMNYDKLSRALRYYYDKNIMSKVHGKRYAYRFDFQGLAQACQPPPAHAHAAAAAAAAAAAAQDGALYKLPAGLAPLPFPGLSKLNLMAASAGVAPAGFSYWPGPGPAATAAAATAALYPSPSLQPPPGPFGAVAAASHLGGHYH
Procedure, shortened: (§1)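 Sequencing on an Illumina NextSeq500 followed washing, crosslinking with 0.1% formaldehyde, proximity ligation (BsaI/T4 ligase, 1 h, 37 °C) and PCR amplification of pools that had been incubated for 30 min at room temperature with 200 nmole of a random double-stranded 16-mer DNA library in Tris/NaCl/DTT/glycerol buffer. Each pool held DNA-barcoded human transcription factors, expressed in yeast as GST fusions and captured on glutathione beads, plus a tag-only sample. Binding signal is a hexamer's read frequency for a factor divided by its frequency in the tag-only sample.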

ETV5 = ETV5 (Homo sapiens, UniProt P41161 1-510); conditions: protein: recombinant; tags: N-terminal GST; dsDNA, one strand shown
ETV5, sequence (P41161 whole entry): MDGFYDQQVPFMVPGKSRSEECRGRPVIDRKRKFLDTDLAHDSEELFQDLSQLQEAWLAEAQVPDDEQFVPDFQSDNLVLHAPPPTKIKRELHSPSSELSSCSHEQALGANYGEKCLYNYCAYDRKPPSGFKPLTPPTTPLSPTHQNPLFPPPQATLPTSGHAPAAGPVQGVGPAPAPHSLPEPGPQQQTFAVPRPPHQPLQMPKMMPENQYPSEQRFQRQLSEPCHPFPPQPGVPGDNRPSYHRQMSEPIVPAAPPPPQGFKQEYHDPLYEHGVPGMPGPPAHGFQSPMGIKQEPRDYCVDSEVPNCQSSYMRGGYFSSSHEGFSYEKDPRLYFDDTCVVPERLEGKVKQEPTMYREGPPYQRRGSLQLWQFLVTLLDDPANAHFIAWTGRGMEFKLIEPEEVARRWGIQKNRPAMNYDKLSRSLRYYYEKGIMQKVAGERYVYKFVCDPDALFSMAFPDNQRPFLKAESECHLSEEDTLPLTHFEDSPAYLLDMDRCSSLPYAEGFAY
Procedure, shortened: as §1

HSF1 = HSF1 (Homo sapiens, UniProt Q00613 1-529); conditions: protein: recombinant; tags: N-terminal GST; chain copies: 3; dsDNA, one strand shown
HSF1, sequence (Q00613 whole entry): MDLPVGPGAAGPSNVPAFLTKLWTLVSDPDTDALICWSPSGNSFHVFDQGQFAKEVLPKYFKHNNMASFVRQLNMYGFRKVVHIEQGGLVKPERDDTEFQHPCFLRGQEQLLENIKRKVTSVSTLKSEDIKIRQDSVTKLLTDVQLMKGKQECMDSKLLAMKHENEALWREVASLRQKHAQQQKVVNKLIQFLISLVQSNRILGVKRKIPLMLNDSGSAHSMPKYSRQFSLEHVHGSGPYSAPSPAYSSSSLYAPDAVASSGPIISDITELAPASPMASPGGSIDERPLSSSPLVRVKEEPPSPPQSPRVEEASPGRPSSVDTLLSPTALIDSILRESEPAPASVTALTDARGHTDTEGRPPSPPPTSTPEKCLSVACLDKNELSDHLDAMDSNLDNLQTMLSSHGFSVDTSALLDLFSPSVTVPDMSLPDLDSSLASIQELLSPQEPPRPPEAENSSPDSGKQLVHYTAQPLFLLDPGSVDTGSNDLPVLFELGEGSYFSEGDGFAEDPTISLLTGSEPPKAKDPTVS
Procedure, shortened: as §1

SPIC = target: T2, SPIC (Homo sapiens, UniProt Q8N5J4 1-248); conditions: protein: recombinant; tags: N-terminal GST; dsDNA, one strand shown
T2 sequence: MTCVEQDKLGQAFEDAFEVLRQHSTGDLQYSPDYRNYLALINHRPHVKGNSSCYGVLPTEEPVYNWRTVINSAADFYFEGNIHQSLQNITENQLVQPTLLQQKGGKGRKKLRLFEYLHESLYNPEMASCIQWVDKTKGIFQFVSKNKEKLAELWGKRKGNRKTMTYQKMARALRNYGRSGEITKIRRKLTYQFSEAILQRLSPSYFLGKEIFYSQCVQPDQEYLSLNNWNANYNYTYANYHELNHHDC
Procedure, shortened: as §1

ELF4 = ELF4 (Homo sapiens, UniProt Q99607 1-663); conditions: protein: recombinant; tags: N-terminal GST; dsDNA, one strand shown
ELF4, sequence (Q99607 whole entry): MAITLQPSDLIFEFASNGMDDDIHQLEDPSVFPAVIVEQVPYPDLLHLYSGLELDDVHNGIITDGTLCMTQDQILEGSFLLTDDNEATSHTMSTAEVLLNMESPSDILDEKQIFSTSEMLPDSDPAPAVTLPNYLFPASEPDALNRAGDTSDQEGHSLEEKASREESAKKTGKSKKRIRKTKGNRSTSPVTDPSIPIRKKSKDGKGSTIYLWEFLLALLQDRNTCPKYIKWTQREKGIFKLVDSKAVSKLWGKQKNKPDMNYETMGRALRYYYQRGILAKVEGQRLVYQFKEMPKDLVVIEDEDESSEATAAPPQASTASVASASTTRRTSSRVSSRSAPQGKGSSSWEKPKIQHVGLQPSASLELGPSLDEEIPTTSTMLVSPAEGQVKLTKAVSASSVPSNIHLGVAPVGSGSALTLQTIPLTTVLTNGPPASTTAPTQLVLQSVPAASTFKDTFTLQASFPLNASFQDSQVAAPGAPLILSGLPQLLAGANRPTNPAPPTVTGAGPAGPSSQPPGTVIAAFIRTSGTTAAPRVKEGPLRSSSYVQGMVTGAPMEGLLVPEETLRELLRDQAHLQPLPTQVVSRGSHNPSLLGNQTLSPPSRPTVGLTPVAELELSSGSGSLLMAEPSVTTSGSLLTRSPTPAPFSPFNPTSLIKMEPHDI
Procedure, shortened: as §1

ELK4 = target: T3, ELK4 (Homo sapiens, UniProt P28324-2 1-405); conditions: protein: recombinant; tags: N-terminal GST; dsDNA, one strand shown
T3 sequence: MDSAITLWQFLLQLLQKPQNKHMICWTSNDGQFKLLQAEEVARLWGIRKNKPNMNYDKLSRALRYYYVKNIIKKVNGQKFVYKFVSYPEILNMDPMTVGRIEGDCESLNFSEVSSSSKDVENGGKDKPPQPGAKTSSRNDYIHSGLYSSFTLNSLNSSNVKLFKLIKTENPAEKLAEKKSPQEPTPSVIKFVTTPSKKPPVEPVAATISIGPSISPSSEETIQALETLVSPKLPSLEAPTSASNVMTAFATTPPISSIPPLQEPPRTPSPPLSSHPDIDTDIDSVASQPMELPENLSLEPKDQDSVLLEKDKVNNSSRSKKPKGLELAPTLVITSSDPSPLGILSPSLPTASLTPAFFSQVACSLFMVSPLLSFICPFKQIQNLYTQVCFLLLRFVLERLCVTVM
Procedure, shortened: as §1

ETV2 = target: T4, ETV2 (Homo sapiens, UniProt O00321 1-342); conditions: protein: recombinant; tags: N-terminal GST; dsDNA, one strand shown
T4 sequence: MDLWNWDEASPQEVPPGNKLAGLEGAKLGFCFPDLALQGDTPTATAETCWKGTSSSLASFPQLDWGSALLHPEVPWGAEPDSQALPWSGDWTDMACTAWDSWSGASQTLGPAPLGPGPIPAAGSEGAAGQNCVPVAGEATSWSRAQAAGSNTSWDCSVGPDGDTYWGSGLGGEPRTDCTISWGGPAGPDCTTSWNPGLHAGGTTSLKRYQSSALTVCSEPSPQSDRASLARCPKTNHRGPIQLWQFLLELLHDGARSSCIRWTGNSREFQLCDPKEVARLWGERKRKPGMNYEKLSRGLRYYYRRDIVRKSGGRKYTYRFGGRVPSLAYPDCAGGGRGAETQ
Procedure, shortened: as §1

ELF3 = target: T5, ELF3 (Homo sapiens, UniProt P78545 1-371); conditions: protein: recombinant; tags: N-terminal GST; dsDNA, one strand shown
T5 sequence: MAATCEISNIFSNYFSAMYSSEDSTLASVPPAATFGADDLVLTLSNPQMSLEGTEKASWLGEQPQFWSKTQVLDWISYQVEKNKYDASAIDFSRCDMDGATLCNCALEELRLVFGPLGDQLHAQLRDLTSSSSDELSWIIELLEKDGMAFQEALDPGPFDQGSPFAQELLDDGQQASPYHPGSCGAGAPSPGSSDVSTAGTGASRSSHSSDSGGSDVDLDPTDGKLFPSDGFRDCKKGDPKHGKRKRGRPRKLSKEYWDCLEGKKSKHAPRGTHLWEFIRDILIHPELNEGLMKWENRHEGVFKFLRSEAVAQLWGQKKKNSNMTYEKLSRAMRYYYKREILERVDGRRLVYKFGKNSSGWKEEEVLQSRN
Procedure, shortened: as §1

CRX = CRX (Homo sapiens, UniProt O43186 1-299); conditions: protein: recombinant; tags: N-terminal GST; dsDNA, one strand shown
CRX, sequence (O43186 whole entry): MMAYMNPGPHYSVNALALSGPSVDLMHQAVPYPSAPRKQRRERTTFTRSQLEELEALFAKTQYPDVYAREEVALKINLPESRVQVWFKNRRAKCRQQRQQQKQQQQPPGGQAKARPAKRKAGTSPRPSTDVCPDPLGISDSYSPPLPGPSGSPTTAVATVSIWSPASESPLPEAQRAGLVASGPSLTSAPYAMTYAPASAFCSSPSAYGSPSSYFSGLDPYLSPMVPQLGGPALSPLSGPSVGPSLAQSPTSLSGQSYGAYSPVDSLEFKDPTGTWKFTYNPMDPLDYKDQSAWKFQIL
Procedure, shortened: as §1

ETV1 = ETV1 (Homo sapiens, UniProt P50549 1-477); conditions: protein: recombinant; tags: N-terminal GST; dsDNA, one strand shown
ETV1, sequence (P50549 whole entry): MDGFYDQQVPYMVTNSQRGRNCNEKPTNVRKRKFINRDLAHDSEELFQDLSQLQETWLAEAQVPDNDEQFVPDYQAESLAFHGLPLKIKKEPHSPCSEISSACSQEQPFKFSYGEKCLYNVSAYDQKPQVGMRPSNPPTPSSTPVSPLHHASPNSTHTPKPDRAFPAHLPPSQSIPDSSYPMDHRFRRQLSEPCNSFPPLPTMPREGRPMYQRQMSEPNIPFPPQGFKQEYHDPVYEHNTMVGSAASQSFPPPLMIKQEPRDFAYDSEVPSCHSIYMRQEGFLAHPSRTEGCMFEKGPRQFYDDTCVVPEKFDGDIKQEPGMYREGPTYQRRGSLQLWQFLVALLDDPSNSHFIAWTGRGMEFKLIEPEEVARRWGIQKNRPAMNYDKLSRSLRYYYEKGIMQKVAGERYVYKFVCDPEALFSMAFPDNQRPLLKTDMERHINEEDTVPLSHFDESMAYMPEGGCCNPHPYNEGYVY
Procedure, shortened: as §1

ERF = target: T6, ERF (Homo sapiens, UniProt P50548 1-548); conditions: protein: recombinant; tags: N-terminal GST; dsDNA, one strand shown
T6 sequence: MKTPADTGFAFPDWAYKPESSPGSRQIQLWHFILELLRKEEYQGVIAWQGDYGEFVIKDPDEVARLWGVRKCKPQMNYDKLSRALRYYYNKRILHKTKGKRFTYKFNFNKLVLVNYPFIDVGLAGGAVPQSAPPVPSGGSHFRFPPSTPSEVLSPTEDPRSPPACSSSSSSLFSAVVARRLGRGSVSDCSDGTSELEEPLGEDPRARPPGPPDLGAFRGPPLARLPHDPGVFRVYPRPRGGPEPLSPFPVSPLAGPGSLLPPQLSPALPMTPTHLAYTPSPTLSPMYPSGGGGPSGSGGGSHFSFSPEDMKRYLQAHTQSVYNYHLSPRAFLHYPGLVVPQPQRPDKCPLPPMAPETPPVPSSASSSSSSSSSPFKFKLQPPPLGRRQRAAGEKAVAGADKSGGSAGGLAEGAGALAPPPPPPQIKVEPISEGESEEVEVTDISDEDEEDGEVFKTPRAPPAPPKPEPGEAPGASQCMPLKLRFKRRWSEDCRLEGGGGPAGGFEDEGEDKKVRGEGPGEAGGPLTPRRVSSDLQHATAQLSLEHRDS
Procedure, shortened: as §1

ETV3L = target: T7, ETV3L (Homo sapiens, UniProt Q6ZN32 1-361); conditions: protein: recombinant; tags: N-terminal GST; dsDNA, one strand shown
T7 sequence: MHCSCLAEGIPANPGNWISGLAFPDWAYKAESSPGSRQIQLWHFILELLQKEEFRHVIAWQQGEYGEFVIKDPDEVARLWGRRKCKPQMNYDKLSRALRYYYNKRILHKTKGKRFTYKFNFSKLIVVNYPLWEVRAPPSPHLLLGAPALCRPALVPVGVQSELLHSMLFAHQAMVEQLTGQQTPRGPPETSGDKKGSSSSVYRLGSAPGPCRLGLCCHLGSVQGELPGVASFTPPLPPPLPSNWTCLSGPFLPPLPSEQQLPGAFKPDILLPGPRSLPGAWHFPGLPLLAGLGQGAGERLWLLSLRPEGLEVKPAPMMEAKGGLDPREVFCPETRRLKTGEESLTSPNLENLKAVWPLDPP
Procedure, shortened: as §1

ETS2 = target: T8, ETS2 (Homo sapiens, UniProt P15036 1-469); conditions: protein: recombinant; tags: N-terminal GST; dsDNA, one strand shown
T8 sequence: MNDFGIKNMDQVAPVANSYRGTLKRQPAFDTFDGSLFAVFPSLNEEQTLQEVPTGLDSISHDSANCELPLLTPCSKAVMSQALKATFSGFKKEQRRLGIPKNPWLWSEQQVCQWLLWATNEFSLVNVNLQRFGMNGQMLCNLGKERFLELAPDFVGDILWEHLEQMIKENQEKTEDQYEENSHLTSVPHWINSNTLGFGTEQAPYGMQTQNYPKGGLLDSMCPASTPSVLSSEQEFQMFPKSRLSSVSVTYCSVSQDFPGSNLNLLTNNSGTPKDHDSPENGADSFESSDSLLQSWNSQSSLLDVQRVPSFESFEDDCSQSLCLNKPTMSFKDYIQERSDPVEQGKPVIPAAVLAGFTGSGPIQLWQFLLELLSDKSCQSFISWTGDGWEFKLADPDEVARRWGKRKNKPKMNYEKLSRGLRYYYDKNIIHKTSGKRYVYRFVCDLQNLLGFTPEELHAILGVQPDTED
Procedure, shortened: as §1

SPDEF = target: T9, SPDEF (Homo sapiens, UniProt O95238 1-335); conditions: protein: recombinant; tags: N-terminal GST; dsDNA, one strand shown
T9 sequence: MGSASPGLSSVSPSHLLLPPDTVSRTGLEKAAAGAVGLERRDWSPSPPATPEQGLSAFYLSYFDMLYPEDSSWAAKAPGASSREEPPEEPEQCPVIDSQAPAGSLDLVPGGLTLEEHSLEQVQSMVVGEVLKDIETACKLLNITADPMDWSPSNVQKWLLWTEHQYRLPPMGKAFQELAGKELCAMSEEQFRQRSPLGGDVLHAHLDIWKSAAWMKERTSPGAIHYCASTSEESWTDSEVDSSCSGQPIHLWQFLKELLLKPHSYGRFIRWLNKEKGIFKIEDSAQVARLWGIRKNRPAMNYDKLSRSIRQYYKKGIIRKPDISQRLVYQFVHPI
Procedure, shortened: as §1

ETV7 = target: T10, ETV7 (Homo sapiens, UniProt Q9Y603 1-341); conditions: protein: recombinant; tags: N-terminal GST; dsDNA, one strand shown
T10 sequence: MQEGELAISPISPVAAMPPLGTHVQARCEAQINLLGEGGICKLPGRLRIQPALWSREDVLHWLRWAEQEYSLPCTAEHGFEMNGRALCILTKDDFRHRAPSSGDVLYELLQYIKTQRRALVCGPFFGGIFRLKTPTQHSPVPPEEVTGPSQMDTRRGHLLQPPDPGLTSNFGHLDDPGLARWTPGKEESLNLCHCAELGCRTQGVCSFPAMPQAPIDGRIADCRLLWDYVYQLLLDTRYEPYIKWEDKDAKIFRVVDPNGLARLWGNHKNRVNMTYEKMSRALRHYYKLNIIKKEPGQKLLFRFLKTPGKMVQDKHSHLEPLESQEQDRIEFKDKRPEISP
Procedure, shortened: as §1

ELF5 = target: T11, ELF5 (Homo sapiens, UniProt Q9UKW6-2 1-255); conditions: protein: recombinant; tags: N-terminal GST; dsDNA, one strand shown
T11 sequence: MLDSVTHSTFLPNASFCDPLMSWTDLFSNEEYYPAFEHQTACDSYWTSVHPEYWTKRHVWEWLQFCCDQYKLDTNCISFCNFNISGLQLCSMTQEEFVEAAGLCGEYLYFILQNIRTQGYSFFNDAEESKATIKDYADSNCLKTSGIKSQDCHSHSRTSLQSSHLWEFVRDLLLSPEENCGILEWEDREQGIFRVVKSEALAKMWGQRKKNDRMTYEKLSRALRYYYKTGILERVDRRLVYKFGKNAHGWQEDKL
Procedure, shortened: as §1

ETV3 = target: T12, ETV3 (Homo sapiens, UniProt P41162-2 1-143); conditions: protein: recombinant; tags: N-terminal GST; dsDNA, one strand shown
T12 sequence: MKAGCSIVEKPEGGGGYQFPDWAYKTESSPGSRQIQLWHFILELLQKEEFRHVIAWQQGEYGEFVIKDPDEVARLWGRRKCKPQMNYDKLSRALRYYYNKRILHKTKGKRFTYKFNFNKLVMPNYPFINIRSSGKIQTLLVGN
Procedure, shortened: as §1

ETV6 = ETV6 (Homo sapiens, UniProt P41212 1-452); conditions: protein: recombinant; tags: N-terminal GST; dsDNA, one strand shown
ETV6, sequence (P41212 whole entry): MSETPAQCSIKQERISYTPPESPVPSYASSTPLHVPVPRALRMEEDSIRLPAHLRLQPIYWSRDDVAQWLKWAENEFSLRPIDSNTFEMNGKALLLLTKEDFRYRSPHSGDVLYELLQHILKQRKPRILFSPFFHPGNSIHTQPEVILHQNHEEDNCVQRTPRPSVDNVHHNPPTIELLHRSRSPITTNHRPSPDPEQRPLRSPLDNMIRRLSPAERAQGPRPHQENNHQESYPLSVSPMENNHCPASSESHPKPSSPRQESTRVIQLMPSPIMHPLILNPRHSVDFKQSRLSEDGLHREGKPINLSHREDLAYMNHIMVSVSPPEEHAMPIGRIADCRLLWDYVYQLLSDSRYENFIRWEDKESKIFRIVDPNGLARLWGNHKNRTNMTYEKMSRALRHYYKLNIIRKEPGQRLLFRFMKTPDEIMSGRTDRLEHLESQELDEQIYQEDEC
Procedure, shortened: as §1

## CGTCTA
FEV
  binding signal: 1.24 fold enrichment (6-mer frequency, TF over GST control)
ETV5
  binding signal: 1.31 fold enrichment (6-mer frequency, TF over GST control)
HSF1
  binding signal: 1.52 fold enrichment (6-mer frequency, TF over GST control)
SPIC
  binding signal: 1.16 fold enrichment (6-mer frequency, TF over GST control)
ELF4
  binding signal: 1.4 fold enrichment (6-mer frequency, TF over GST control)
ELK4
  binding signal: 1.34 fold enrichment (6-mer frequency, TF over GST control)
ETV2
  binding signal: 1.29 fold enrichment (6-mer frequency, TF over GST control)
ELF3
  binding signal: 1.29 fold enrichment (6-mer frequency, TF over GST control)
CRX
  binding signal: 1.28 fold enrichment (6-mer frequency, TF over GST control)
ETV1
  binding signal: 1.36 fold enrichment (6-mer frequency, TF over GST control)
ERF
  binding signal: 1.29 fold enrichment (6-mer frequency, TF over GST control)
ETV3L
  binding signal: 1.4 fold enrichment (6-mer frequency, TF over GST control)
ETS2
  binding signal: 1.29 fold enrichment (6-mer frequency, TF over GST control)
SPDEF
  binding signal: 1.26 fold enrichment (6-mer frequency, TF over GST control)
ETV7
  binding signal: 1.28 fold enrichment (6-mer frequency, TF over GST control)
ELF5
  binding signal: 1.17 fold enrichment (6-mer frequency, TF over GST control)
ETV3
  binding signal: 1.26 fold enrichment (6-mer frequency, TF over GST control)
ETV6
  binding signal: 1.26 fold enrichment (6-mer frequency, TF over GST control)

Source: paper PMC7862700, “An all-to-all approach to the identification of sequence-specific readers for epigenetic DNA modifications on cytosine”
